# Results published in PubChem BioAssay AID1159580 (chemical genetic matrix, 2015).
# About 2,000 (36%) of roughly 5,500 compounds were called active. Inconclusive results (about 18%) are left out. The list shows a part of the results. A number with no mark means an inactive call. No stated cut-off is given here; in the data, active means normalized growth mostly below about 0.91 (no sharp cut-off); inconclusive means no clear call, values can overlap the other calls; inactive means mostly above about 0.92.
# Experiment: chemical genetic growth profiling, strain panel (AID 1159580);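 further: tested at 20 µM; growth read once vehicle control cultures reached saturation at 30 °C; 1 = growth at the plate median or of vehicle wells; lower values mean less growth of the strain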
# Details: S. cerevisiae deletion strains, growth OD
# [1] = locus YAL021C, strain ccr4, active compounds read low
# [2] = locus YAL026C, strain drs2, active compounds read low
# [3] = locus YAL030W, strain snc1, active compounds read low
# [4] = locus YBL061C, strain skt5, active compounds read low
# [5] = locus YBR009C, strain hhf1, active compounds read low
# [6] = locus YBR023C, strain chs3, active compounds read low
# [7] = locus YBR171W, strain sec66, active compounds read low
# [8] = locus YBR231C, strain swc5, active compounds read low
# [9] = locus YBR279W, strain paf1, active compounds read low
# [10] = locus YCL011C, strain gbp2, active compounds read low
# [11] = locus YCL016C, strain dcc1, active compounds read low
# [12] = locus YCL061C, strain MRC1, active compounds read low
# [13] = locus YCL069W, strain vba3, active compounds read low
# [14] = locus YCR088W, strain abp1, active compounds read low
# [15] = locus YDL005C, strain med2, active compounds read low
# [16] = locus YDL040C, strain nat1, active compounds read low
# [17] = locus YDR001C, strain nth1, active compounds read low
# [18] = locus YDR069C, strain doa4, active compounds read low
# [19] = locus YDR137W, strain rgp1, active compounds read low
# [20] = locus YDR159W, strain sac3, active compounds read low
# [21] = locus YDR297W, strain sur2, active compounds read low
# [22] = locus YDR334W, strain swr1, active compounds read low
# [23] = locus YDR335W, strain msn5, active compounds read low
# [24] = locus YDR392W, strain spt3, active compounds read low
# [25] = locus YEL003W, strain gim4, active compounds read low
# [26] = locus YEL037C, strain rad23, active compounds read low
# [27] = locus YEL061C, strain CIN8 (second series), active compounds read low
# [28] = locus YER015W, strain faa2, active compounds read low
# [29] = locus YER016W, strain bim1, active compounds read low
# [30] = locus YER111C, strain swi4, active compounds read low
# [31] = locus YER155C, strain BEM2 (second series), active compounds read low
# [32] = locus YFR010W, strain ubp6, active compounds read low
# [33] = locus YGL167C, strain pmr1, active compounds read low
# [34] = locus YGL173C, strain kem1, active compounds read low
# [35] = locus YGL227W, strain vid30, active compounds read low
# [36] = locus YGL240W, strain doc1, active compounds read low
# [37] = locus YGL253W, strain hxk2, active compounds read low
# [38] = locus YHR013C, strain ard1, active compounds read low
# [39] = locus YHR027C, strain rpn1, active compounds read low
# [40] = locus YHR030C, strain SLT2, active compounds read low
# [41] = locus YHR079C, strain IRE1, active compounds read low
# [42] = locus YHR142W, strain chs7, active compounds read low
# [43] = locus YJL092W, strain hpr5, active compounds read low
# [44] = locus YJL095W, strain BCK1 (second series), active compounds read low
# [45] = locus YJL095W, strain BCK1, active compounds read low
# [46] = locus YJL115W, strain asf1, active compounds read low
# [47] = locus YJL129C, strain trk1, active compounds read low
# [48] = locus YJL154C, strain vps35, active compounds read low
# [49] = locus YJL164C, strain tpk1, active compounds read low
# [50] = locus YJL166W, strain qcr8, active compounds read low
# [51] = locus YJR066W, strain TOR1, active compounds read low
# [52] = locus YKL160W, strain elf1, active compounds read low
# [53] = locus YKR026C, strain gcn3, active compounds read low
# [54] = locus YKR091W, strain srl3, active compounds read low
# [55] = locus YLL001W, strain dnm1, active compounds read low
# [56] = locus YLL026W, active compounds read low
# [57] = locus YLL041C, strain sdh2, active compounds read low
# [58] = locus YLR027C, strain aat2, active compounds read low
# [59] = locus YLR113W, strain HOG1, active compounds read low
# [60] = locus YLR221C, strain rsa3, active compounds read low
# [61] = locus YLR258W, strain gsy2, active compounds read low
# [62] = locus YLR262C, strain YPT6 (second series), active compounds read low
# [63] = locus YLR320W, strain mms22, active compounds read low
# [64] = locus YLR342W, strain FKS1, active compounds read low
# [65] = locus YLR357W, strain rsc2, active compounds read low
# [66] = locus YLR370C, strain arc18, active compounds read low
# [67] = locus YLR384C, strain iki3, active compounds read low
# [68] = locus YML120C, strain ndi1, active compounds read low
# [69] = locus YMR058W, strain fet3, active compounds read low
# [70] = locus YMR125W, strain sto1, active compounds read low
# [71] = locus YMR129W, active compounds read low
# [72] = locus YMR205C, strain PFK2, active compounds read low
# [73] = locus YMR231W, strain pep5, active compounds read low
# [74] = locus YNL071W, strain lat1, active compounds read low
# [75] = locus YNL183C, strain NPR1, active compounds read low
# [76] = locus YNL209W, strain ssb2, active compounds read low
# [77] = locus YNL248C, strain rpa49, active compounds read low
# [78] = locus YNL322C, strain KRE1 (second series), active compounds read low
# [79] = locus YNR049C, strain mso1, active compounds read low
# [80] = locus YOR001W, strain rrp6, active compounds read low
# [81] = locus YOR070C, strain gyp1, active compounds read low
# [82] = locus YOR080W, strain dia2, active compounds read low
# [83] = locus YOR083W, strain WHI5, active compounds read low
# [84] = locus YOR106W, strain vam3, active compounds read low
# [85] = locus YOR231W, strain MKK1, active compounds read low
# [86] = locus YOR265W, strain rbl2, active compounds read low
# [87] = locus YOR270C, strain vph1, active compounds read low
# [88] = locus YOR290C, strain snf2, active compounds read low
# [89] = locus YPL051W, strain arl3, active compounds read low
# [90] = locus YPL078C, strain atp4, active compounds read low
# [91] = locus YPL106C, strain sse1, active compounds read low
# [92] = locus YPL240C, strain hsp82, active compounds read low
# [93] = locus YPL256C, strain CLN2, active compounds read low
compound,measurement,setting,value
CC(=O)OCC(=O)[C@H]1CCC2C3CC=C4C[C@@H](O)CC[C@]4(C)C3CC[C@@]21C (some centres undefined),normalized growth,[1],1.04
same,normalized growth,[2],0.971
same,normalized growth,[3],0.993
same,normalized growth,[4],0.969
same,normalized growth,[5],0.819 (active)
same,normalized growth,[6],0.97
same,normalized growth,[7],1
same,normalized growth,[8],0.894 (active)
same,normalized growth,[9],0.998
same,normalized growth,[10],0.858 (active)
same,normalized growth,[11],0.983
same,normalized growth,[12],0.893 (active)
same,normalized growth,[13],0.893 (active)
same,normalized growth,[14],0.965
same,normalized growth,[15],0.885 (active)
same,normalized growth,[16],1.01
same,normalized growth,[17],1.01
same,normalized growth,[18],1.02
same,normalized growth,[19],0.742 (active)
same,normalized growth,[20],0.753 (active)
same,normalized growth,"locus YDR195W, strain ref2",1.4 [resistant] (active)
same,normalized growth,[21],1.02
same,normalized growth,[22],1.01
same,normalized growth,[23],0.908 (active)
same,normalized growth,[24],0.142 (active)
same,normalized growth,[25],0.894 (active)
same,normalized growth,[26],0.999
same,normalized growth,[27],0.945
same,normalized growth,[28],1.01
same,normalized growth,[29],0.967
same,normalized growth,[30],0.986
same,normalized growth,[31],0.337 (active)
same,normalized growth,[32],0.976
same,normalized growth,[33],1
same,normalized growth,[34],0.953
same,normalized growth,[35],0.935
same,normalized growth,[36],0.927
same,normalized growth,[37],0.937
same,normalized growth,[38],0.87
same,normalized growth,[39],1.05
same,normalized growth,[40],0.896
same,normalized growth,[41],0.915
same,normalized growth,[42],0.593 (active)
same,normalized growth,[43],0.931
same,normalized growth,[44],0.97
same,normalized growth,[45],0.956
same,normalized growth,[46],1.02
same,normalized growth,[47],0.696 (active)
same,normalized growth,[48],1.01
same,normalized growth,[49],0.853 (active)
same,normalized growth,[50],0.826 (active)
same,normalized growth,[51],0.913
same,normalized growth,[52],0.946
same,normalized growth,[53],1.01
same,normalized growth,[54],1.02
same,normalized growth,[55],0.829 (active)
same,normalized growth,[56],0.935
same,normalized growth,[57],1.07 [resistant] (active)
same,normalized growth,[58],0.921 (active)
same,normalized growth,[59],0.882
same,normalized growth,[60],0.816 (active)
same,normalized growth,[61],0.963
same,normalized growth,[62],0.583 (active)
same,normalized growth,[63],0.435 (active)
same,normalized growth,[64],0.762 (active)
same,normalized growth,[65],1.04
same,normalized growth,[66],1
same,normalized growth,[67],1.02
same,normalized growth,[68],0.805 (active)
same,normalized growth,[69],0.924
same,normalized growth,[70],0.829 (active)
same,normalized growth,[71],0.998
same,normalized growth,[72],0.833 (active)
same,normalized growth,[73],1.02
same,normalized growth,[74],0.175 (active)
same,normalized growth,[75],0.956
same,normalized growth,[76],1.08 [resistant] (active)
same,normalized growth,[77],0.899
same,normalized growth,[78],1.02
same,normalized growth,[79],0.991
same,normalized growth,[80],1.02
same,normalized growth,[81],1.03
same,normalized growth,[82],1.01
same,normalized growth,[83],0.885 (active)
same,normalized growth,[84],0.913
same,normalized growth,[85],0.942
same,normalized growth,[86],0.979
same,normalized growth,[87],0.669 (active)
same,normalized growth,[88],0.862 (active)
same,normalized growth,[89],1
same,normalized growth,[90],0.887 (active)
same,normalized growth,[91],1.3 [resistant] (active)
same,normalized growth,[92],1.03
same,normalized growth,[93],0.906
CC(=O)[C@H]1CCC2C3CC=C4C[C@@H](OC(=O)CCC(=O)O)CC[C@]4(C)C3CC[C@@]21C (some centres undefined),normalized growth,[1],0.975
same,normalized growth,[2],0.913
same,normalized growth,[3],0.969
same,normalized growth,[4],0.964
same,normalized growth,[5],0.899 (active)
same,normalized growth,[6],0.96
same,normalized growth,[7],0.898
same,normalized growth,[8],0.975
same,normalized growth,[9],0.961
same,normalized growth,[10],0.957
same,normalized growth,[11],0.965
same,normalized growth,[12],0.962
same,normalized growth,[13],0.983
same,normalized growth,[14],0.966
same,normalized growth,[15],0.941
same,normalized growth,[16],0.973
same,normalized growth,[17],0.971
same,normalized growth,[18],0.966
same,normalized growth,[19],0.556 (active)
same,normalized growth,[20],0.943
same,normalized growth,"locus YDR195W, strain ref2",1.03
same,normalized growth,[21],0.95
same,normalized growth,[22],0.989
same,normalized growth,[23],0.977
same,normalized growth,[24],0.466 (active)
same,normalized growth,[25],0.968
same,normalized growth,[26],0.972
same,normalized growth,[27],0.97
same,normalized growth,[28],0.985
same,normalized growth,[29],0.969
same,normalized growth,[30],0.953
same,normalized growth,[31],0.842 (active)
same,normalized growth,[32],0.966
same,normalized growth,[33],0.928
same,normalized growth,[34],0.898 (active)
same,normalized growth,[35],0.973
same,normalized growth,[36],0.939
same,normalized growth,[37],0.971
same,normalized growth,[38],0.941
same,normalized growth,[39],0.978
same,normalized growth,[40],0.997
same,normalized growth,[41],0.974
same,normalized growth,[42],0.932
same,normalized growth,[43],0.966
same,normalized growth,[44],0.971
same,normalized growth,[45],0.913
same,normalized growth,[46],0.99
same,normalized growth,[47],0.804 (active)
same,normalized growth,[48],0.988
same,normalized growth,[49],0.955
same,normalized growth,[50],0.929
same,normalized growth,"locus YJL187C, strain SWE1, active compounds read low",0.968
same,normalized growth,[51],0.942
same,normalized growth,[52],0.951
same,normalized growth,[53],0.962
same,normalized growth,[54],0.968
same,normalized growth,[55],0.948
same,normalized growth,[56],0.974
same,normalized growth,[57],0.985
same,normalized growth,[58],0.978
same,normalized growth,[59],0.855
same,normalized growth,[60],0.967
same,normalized growth,[61],0.956
same,normalized growth,[62],0.57 (active)
same,normalized growth,[63],0.796 (active)
same,normalized growth,[64],0.955
same,normalized growth,[65],0.989
same,normalized growth,[66],0.942
same,normalized growth,[67],0.97
same,normalized growth,[68],0.9 (active)
same,normalized growth,[69],0.963
same,normalized growth,[70],0.938
same,normalized growth,[71],0.968
same,normalized growth,[72],0.822 (active)
same,normalized growth,[73],0.975
same,normalized growth,[74],0.845 (active)
same,normalized growth,[75],0.927
same,normalized growth,[76],0.969
same,normalized growth,[77],0.988
same,normalized growth,[78],0.969
same,normalized growth,[79],0.973
same,normalized growth,[80],0.952
same,normalized growth,[81],0.959
same,normalized growth,[82],0.95
same,normalized growth,[83],0.974
same,normalized growth,[84],0.953
same,normalized growth,[85],0.961
same,normalized growth,[86],0.981
same,normalized growth,[87],0.91
same,normalized growth,[88],0.908
same,normalized growth,[89],0.973
same,normalized growth,[90],0.956
same,normalized growth,[91],1
same,normalized growth,[92],0.971
same,normalized growth,[93],0.991
